# The full data set covers some 8,800 targets. This sample favours those with a hit. About 0.5% of all pairs of compound and target were hits. Unmarked numbers belong to inactive results.
# Columns and labels:
# Experiment in all cases: log2 fold change, soluble protein after heating vs DMSO (PISA); higher = thermal stabilisation; K562 lysate, 10 uM; active = over 0.2 and 3.5 SD of the protein, either way, in both replicates (recomputed)
# [1] = compound: C#Cc1cccc(Nc2ncnc3cc(OCCOC)c(OCCOC)cc23)c1 [erlotinib]
# Procedure, shortened: (§1)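 Soluble protein was defined as the supernatant remaining after 21,000xg for 90 min, following pooling of heated aliquots and adjustment to 0.5% NP-40 at 4°C. Before that, crude K562 extract at 1 mg/mL protein in PBS pH 7.4 with 1 mM MgCl2 was treated with 10 μM compound for 30 min and heated for 3 min across 48°C-58°C. Quantification used TMTpro 16plex LC-MS/MS with channel sums equalised, and values are log-two fold changes in thermal stability relative to solvent controls from duplicates.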
# [2] = compound: C/C(=N\NC(=O)C1=CC(=CC=C1)S(=O)(=O)N2CCOCC2)/C3=C(C=CC(=C3)Cl)O
# Procedure, shortened: as §1
# [3] = compound: C1=CC(=CC=C1C2=NC3=C(N2)C=C(C=C3)C(=O)N)OC4=CC=C(C=C4)Cl
# Procedure, shortened: as §1
# [4] = compound: C1=CC2=C(C=CC(=C2)/C=C\3/C(=O)NC(=NCC4=CC=CS4)S3)N=C1
# Procedure, shortened: as §1
# [5] = compound: C1=CC2=NC=CN=C2C=C1/C=C/3\C(=O)NC(=O)S3
# Procedure, shortened: as §1
# [6] = compound: C1=CC=C(C=C1)C2=NC(=C(N2)C3=CC=NC=C3)C4=CC(=C(C=C4)Cl)O
# Procedure, shortened: as §1
# [7] = compound: C1=CC=C2C(=C1)C3=NNC4=CC=CC(=C43)C2=O
# Procedure, shortened: as §1
# [8] = compound: C1CCN(C1)C(=O)NC2=CC=CC(=C2)NC3=NC=C(C(=N3)NCCC4=CN=CN4)Br
# Procedure, shortened: as §1
# [9] = compound: C1CN(CCC1(CC2=CC=C(C=C2)Cl)N)C3=NC=NC4=C3C=CN4
# Procedure, shortened: as §1
# [10] = compound: C1COCCN1CCN2C3=CC=CC=C3N=C2NC(=O)C4=CC(=CC=C4)[N+](=O)[O-] [IRAK-1-4 Inhibitor I]
# Procedure, shortened: as §1
# Sequence of UniProt P33121 (P33121 whole entry, looked up): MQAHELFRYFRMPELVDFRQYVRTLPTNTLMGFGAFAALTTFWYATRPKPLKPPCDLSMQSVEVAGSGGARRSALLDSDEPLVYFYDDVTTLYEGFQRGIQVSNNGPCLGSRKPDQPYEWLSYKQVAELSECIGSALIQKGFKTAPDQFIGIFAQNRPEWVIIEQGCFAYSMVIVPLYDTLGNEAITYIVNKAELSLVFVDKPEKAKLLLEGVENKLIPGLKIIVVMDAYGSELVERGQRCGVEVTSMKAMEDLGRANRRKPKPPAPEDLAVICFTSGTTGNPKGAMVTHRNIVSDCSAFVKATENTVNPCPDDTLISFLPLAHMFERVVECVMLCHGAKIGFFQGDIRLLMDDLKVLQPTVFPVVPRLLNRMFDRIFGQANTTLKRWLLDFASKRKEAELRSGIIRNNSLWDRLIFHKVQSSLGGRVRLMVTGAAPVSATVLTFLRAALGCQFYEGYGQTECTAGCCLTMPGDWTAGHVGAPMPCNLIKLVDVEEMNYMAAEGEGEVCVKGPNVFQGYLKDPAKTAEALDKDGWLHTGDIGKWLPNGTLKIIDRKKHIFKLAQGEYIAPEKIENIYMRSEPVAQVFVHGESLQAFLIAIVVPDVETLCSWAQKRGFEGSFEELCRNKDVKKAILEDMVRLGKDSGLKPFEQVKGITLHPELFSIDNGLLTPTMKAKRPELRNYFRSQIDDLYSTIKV
# Sequence of UniProt O14617 (O14617 whole entry, looked up): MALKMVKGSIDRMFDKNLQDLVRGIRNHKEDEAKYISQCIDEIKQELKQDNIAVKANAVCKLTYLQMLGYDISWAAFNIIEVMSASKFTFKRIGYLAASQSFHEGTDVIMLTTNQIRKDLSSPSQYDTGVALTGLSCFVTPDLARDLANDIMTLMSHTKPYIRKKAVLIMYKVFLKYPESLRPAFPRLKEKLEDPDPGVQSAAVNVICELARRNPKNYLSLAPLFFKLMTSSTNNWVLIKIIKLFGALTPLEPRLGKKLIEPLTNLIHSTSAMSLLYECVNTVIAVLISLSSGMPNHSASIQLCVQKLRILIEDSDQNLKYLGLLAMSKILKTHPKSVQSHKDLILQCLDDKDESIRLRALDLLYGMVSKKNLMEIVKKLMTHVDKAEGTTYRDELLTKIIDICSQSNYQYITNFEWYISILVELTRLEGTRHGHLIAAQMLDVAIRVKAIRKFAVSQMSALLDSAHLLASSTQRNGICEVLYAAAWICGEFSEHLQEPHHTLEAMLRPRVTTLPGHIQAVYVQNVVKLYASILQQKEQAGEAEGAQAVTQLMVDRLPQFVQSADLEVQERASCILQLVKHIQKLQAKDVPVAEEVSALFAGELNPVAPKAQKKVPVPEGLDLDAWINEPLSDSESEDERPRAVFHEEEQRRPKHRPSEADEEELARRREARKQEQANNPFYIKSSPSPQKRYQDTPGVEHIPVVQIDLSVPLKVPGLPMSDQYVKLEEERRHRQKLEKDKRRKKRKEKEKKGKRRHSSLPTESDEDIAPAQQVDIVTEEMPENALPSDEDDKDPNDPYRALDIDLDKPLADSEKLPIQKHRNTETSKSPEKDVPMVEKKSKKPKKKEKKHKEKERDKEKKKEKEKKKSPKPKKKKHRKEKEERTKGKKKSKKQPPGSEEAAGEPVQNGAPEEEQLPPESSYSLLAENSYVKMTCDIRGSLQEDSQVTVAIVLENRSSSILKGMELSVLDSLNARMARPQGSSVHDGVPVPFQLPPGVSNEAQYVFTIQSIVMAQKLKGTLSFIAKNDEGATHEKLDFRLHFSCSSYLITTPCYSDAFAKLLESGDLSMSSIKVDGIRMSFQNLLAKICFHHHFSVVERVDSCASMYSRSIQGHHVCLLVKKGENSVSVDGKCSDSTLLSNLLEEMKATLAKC
# Sequence of UniProt P00352 (P00352 whole entry, looked up): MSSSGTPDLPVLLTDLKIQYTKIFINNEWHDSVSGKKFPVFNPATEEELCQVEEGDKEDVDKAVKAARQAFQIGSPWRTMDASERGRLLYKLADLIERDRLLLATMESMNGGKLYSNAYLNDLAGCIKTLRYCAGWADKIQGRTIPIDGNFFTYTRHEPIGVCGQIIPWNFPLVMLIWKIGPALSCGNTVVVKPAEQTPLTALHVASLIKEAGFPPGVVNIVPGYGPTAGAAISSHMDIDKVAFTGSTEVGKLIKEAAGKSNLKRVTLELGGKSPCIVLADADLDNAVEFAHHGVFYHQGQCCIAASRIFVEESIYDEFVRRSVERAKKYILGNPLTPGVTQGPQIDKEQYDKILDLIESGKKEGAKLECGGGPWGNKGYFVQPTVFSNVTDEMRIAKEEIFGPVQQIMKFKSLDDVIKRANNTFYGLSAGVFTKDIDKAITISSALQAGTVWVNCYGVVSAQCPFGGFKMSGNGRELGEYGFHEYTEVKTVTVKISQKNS
# Sequence of UniProt O60488 (O60488 whole entry, looked up): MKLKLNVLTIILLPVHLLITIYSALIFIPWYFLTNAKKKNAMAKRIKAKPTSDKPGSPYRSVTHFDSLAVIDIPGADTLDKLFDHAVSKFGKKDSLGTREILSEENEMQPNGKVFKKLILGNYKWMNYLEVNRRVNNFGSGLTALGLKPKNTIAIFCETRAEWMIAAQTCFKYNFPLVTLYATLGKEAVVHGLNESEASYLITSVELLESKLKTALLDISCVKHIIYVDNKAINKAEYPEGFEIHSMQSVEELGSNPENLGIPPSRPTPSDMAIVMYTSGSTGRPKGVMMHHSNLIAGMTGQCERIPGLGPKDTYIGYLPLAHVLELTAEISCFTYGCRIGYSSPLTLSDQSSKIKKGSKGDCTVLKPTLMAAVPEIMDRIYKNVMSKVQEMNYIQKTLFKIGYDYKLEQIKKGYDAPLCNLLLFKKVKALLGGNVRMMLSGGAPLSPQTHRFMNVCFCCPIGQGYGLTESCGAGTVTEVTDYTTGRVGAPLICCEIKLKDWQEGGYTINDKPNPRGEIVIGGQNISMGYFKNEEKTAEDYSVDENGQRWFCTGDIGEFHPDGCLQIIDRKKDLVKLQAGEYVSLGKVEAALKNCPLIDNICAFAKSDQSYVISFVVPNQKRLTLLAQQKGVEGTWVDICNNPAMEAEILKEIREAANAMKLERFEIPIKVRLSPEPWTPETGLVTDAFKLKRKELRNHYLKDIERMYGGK
# Sequence of UniProt Q9NWX5 (Q9NWX5 whole entry, looked up): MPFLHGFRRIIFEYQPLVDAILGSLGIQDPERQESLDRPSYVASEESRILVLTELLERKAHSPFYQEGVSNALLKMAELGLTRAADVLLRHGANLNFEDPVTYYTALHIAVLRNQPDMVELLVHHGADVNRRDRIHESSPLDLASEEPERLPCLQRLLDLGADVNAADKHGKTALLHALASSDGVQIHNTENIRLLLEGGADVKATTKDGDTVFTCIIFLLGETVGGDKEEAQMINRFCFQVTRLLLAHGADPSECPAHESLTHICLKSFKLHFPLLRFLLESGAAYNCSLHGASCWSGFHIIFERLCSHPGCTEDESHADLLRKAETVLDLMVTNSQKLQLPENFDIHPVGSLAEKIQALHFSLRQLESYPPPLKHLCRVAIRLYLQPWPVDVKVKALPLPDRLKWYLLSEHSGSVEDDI
# Sequence of UniProt Q15067 (Q15067 whole entry, looked up): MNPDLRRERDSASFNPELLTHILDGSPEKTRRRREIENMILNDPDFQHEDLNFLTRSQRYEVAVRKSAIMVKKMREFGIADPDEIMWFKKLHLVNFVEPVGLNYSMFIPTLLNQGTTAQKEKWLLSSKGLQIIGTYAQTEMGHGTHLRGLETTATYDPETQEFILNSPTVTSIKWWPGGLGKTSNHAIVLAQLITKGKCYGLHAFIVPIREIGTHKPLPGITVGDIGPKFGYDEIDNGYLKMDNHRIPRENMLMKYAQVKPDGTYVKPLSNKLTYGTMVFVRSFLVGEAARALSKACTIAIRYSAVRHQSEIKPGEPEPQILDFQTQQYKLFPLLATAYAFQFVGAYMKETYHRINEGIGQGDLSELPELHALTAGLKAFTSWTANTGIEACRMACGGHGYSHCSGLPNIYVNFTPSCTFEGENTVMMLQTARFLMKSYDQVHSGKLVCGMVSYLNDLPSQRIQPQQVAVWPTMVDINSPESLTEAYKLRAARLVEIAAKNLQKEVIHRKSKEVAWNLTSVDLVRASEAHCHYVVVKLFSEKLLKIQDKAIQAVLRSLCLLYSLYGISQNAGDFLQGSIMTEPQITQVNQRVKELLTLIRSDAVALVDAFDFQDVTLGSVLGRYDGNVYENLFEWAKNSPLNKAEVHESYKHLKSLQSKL
# Sequence of UniProt O95870 (O95870 whole entry, looked up): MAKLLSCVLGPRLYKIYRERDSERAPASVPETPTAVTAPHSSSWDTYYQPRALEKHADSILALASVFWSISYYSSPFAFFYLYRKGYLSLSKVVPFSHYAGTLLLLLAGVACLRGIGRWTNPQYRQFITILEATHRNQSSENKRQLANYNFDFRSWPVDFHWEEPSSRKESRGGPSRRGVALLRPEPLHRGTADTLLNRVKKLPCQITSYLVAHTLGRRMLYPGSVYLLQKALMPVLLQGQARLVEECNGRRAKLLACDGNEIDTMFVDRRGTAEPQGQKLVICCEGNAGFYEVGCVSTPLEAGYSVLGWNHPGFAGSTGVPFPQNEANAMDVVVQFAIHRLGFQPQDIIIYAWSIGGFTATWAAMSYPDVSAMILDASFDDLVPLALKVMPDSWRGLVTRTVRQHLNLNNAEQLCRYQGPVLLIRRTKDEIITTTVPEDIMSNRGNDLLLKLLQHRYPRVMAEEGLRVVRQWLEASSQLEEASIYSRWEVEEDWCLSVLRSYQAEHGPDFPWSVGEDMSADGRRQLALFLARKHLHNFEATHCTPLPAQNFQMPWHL
# Sequence of UniProt Q9NXW9 (Q9NXW9 whole entry, looked up): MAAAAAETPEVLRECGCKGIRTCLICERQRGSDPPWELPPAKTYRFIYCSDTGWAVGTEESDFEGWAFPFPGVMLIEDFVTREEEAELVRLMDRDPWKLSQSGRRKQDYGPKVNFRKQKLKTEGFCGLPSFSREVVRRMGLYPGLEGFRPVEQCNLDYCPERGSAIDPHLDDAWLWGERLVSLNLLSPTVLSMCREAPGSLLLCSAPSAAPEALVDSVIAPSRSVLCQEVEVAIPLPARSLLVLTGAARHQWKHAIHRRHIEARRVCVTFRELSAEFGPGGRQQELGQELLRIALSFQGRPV
Target,log2 fold change [1],log2 fold change [2],log2 fold change [3],log2 fold change [4],log2 fold change [5],log2 fold change [6],log2 fold change [7],log2 fold change [8],log2 fold change [9],log2 fold change [10]
AMMECR1 (UniProt Q9Y4X0),0.007,0.003,0.019,-0.045,0.004,-0.009,-0.001,0.009,0.019,0.002
ANXA2 isoform 2 (UniProt P07355),-0.009,0.041,0.023,-0.003,0.003,0.004,0.025,-0.006,-0.001,-0.01
ACOX1 isoform 2 (UniProt Q15067),-0.01,-0.023,0.007,0.007,0.01,0.011,-0.017,-0.007,0.024,0.081
ALDH1A1 (UniProt P00352),-0.048,0.044,-0.054,0.048,0.008,-0.033,0.132,0.027,0.012,-0.029
ABI1 isoform 9 (UniProt Q8IZP0),-0.014,-0.003,0.025,0.01,-0.007,0.009,-0.014,0.006,0.004,-0.021
AP4B1 (UniProt Q9Y6B7),0.021,-0.038,0.016,0.096,0.038,0.019,-0.022,-0.018,0.188,0.013
ACSL4 (UniProt O60488),0.004,-0.074,-0.053,0.062,0.022,-0.014,-0.032,-0.065,-0.007,0.04
ADAR isoform 4 (UniProt P55265),-0.029,-0.114,-0.06,-0.031,0.002,0.001,-0.029,0.002,-0.017,0
ALKBH4 (UniProt Q9NXW9),0.014,-0.073,0.026,-0.011,0.017,-0.052,-0.069,0,0.019,0.003
AIMP1 isoform 2 (UniProt Q12904),0.044,0.013,-0.028,0.001,-0.03,0.021,-0.025,-0.02,0.02,0.01
ADRM1 (UniProt Q16186),0.007,-0.006,0.007,-0.026,-0.016,0.018,-0.088,0.012,0.007,0.026
ABHD12 isoform 2 (UniProt Q8N2K0),-0.027,-0.031,-0.062,0.074,0.037,-0.064,0,-0.03,0.048,0.014
ABHD16A (UniProt O95870),-0.009,-0.047,0.03,0.046,-0.042,0.015,-0.016,0.014,0.064,-0.006
ANXA5 (UniProt P08758),-0.011,-0.001,-0.024,0.014,-0.016,-0.023,0.009,-0.003,-0.049,-0.03
ACSL1 (UniProt P33121),0.02,-0.104,-0.153,0.086,0.051,0.025,-0.04,0.009,0.012,0.022
ADAM17 (UniProt P78536),0.021,-0.013,0.017,0.023,-0.023,0.044,-0.115,0.052,-0.093,0.04
AP3D1 isoform 5 (UniProt O14617),-0.013,-0.004,-0.006,0.011,0.001,-0.007,-0.015,-0.015,-0.001,-0.003
ANKRD27 (UniProt Q96NW4),0.087,-0.025,0.07,0.04,-0.033,0.02,-0.094,-0.036,0,0.014
ACAA1 (UniProt P09110),0.03,-0.455,0.041,0.015,0.03,-0.036,0.016,0.014,-0.024,-0.006
ALG3 (UniProt Q92685),0.19,-0.117,-0.12,-0.037,0.056,-0.016,-0.182,-0.103,-0.037,0.019
ACACA isoform 4 (UniProt Q13085),0.024,0.039,-0.029,-0.012,0.011,0.019,-0.047,0.003,0.024,0.005
ASB6 (UniProt Q9NWX5),0.038,-0.311,0.04,-0.094,-0.005,0.06,0.092,-0.053,0.327,0.002
ALG13 (UniProt Q9NP73),0.022,-0.014,0.049,-0.008,-0.048,0.047,-0.032,-0.01,0.083,-0.02
AKR1C3 (UniProt P42330),0.002,0.023,-0.1,0.029,0.008,0.3 (active),0.024,0.05,0.029,-0.017
ACADM isoform 2 (UniProt P11310),-0.088,0.049,-0.034,0.23,0.085,0.101,-0.032,-0.032,-0.003,-0.007
ABHD17A isoform 2 (UniProt Q96GS6),-0.016,-0.046,0.081,0.025,0.022,-0.009,-0.07,-0.023,0.025,0.006
ANXA1 (UniProt P04083),-0.012,0.013,0.015,0.014,-0.009,-0.008,-0.021,0.003,0.016,-0.013
ARAP1 (UniProt Q96P48),0.003,-0.164,-0.041,0.024,0.022,0.022,0.013,-0.01,-0.007,0.008
AK1 (UniProt P00568),-0.023,0.002,0.014,-0.036,0.002,-0.004,0.047,0.067,-0.003,-0.002
